Experimental data as given in PubChem BioAssay (NCI).
This is part of a sample that, as a whole, favours compounds with a hit. Of some 79,000 tested, about 15% had one in any assay. Rule as the data show it: active = growth inhibition above about 70%; inactive = the rest.

Experiments:
[1] = NCI Yeast Anticancer Drug Screen. Data for the rad50 strain (AID 155);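 also: 0% = growth of vehicle-only cultures of the same strain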; settings: S. cerevisiae rad50 strain growth inhibition; at 50.0 µM; active compounds read high
Outline: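 Growth of the mutant yeast was measured after compound exposure and referenced to vehicle-treated cultures.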

[2] = NCI Yeast Anticancer Drug Screen. Data for the mec2-1 strain (AID 157); settings: S. cerevisiae mec2-1 strain, at 50.0 µM, active compounds read high
Outline: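 mec2-1 yeast strain, carrying an alteration in DNA damage repair or cell cycle control, was exposed to compounds; growth inhibition was measured relative to vehicle-treated controls.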

[3] = NCI Yeast Anticancer Drug Screen. Data for the sgs1 mgt1 strain (AID 161);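 also: 0% = growth of cultures given vehicle only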; settings: S. cerevisiae sgs1 mgt1 strain, at 50.0 µM, active compounds read high
Outline: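 Percent growth inhibition was derived by comparing compound-exposed mutant yeast with vehicle-exposed cultures. The strain carries alterations in DNA damage repair.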

[4] = NCI Yeast Anticancer Drug Screen. Data for the cln2 rad14 strain (AID 165);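 also: 0% = growth equal to vehicle treated cultures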; settings: S. cerevisiae cln2 rad14 strain, at 50.0 µM, active compounds read high
Outline: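 Yeast carrying cln2 and rad14 alterations (cell cycle control and DNA damage repair) were exposed to compounds. Growth inhibition was measured against vehicle-treated controls.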

[5] = NCI Yeast Anticancer Drug Screen. Data for the bub3 strain (AID 167); settings: S. cerevisiae bub3 mutant strain, at 50.0 µM, active compounds read high
Outline: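 Whole-cell yeast assay. The mutant strain was incubated with compounds, and growth inhibition was determined by comparison with vehicle-treated cells.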

[6] = NCI Yeast Anticancer Drug Screen. Data for the mlh1 rad18 strain (AID 175); settings: S. cerevisiae mlh1 rad18 strain growth inhibition; at 50.0 µM; active compounds read high
Outline: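 Growth inhibition of the yeast strain was measured after compound exposure and expressed relative to vehicle-treated controls. The strain carries defined defects in DNA damage repair.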

Measured: growth inhibition

CCCCCCCCN1CSC(=S)N(c2ccc3[nH]c(=S)sc3c2)C1
inactive: [1] 48.9% | [2] 17.6% | [3] 34% | [4] 27.9% | [5] 5.2% | [6] 35.5%

c1ccc(N=C2NNC(=Nc3ccccc3)NN2)cc1
inactive: [1] -17.9% | [2] 2.2% | [3] 5.4% | [4] 1.85% | [5] 3.35% | [6] 7.65%

O/N=C1\CCc2nonc2\C1=N/Nc1ccccc1
inactive: [1] -2.05% | [2] 2.8% | [3] -2.35% | [4] 1.45% | [5] 7% | [6] -1.9%

CCNc1nc(C)nc2c1cnn2C
inactive: [1] 5% | [2] 4.85% | [3] -1.85% | [4] -13.2% | [5] 17.8% | [6] -1%

CCN(C(=O)c1ccc([N+](=O)[O-])cc1)C(c1ccccc1)P(=O)(c1ccccc1)c1ccccc1 (stereo not given)
inactive: [1] -12.4% | [2] -4.5% | [3] -15.1% | [4] -37% | [5] 2.7% | [6] 1.45%

O=C(c1ccccc1)C(c1ccccc1)S(=O)(=O)N1CCCC1 (stereo not given)
inactive: [1] -4.65% | [2] 5.65% | [3] 21.6% | [4] -1.4% | [5] 12.7% | [6] 26.9%

Oc1ccc2ccccc2c1/C=N/N=C/c1c(O)ccc2ccccc12
inactive: [1] 31.4% | [2] -14.6% | [3] 53.8% | [4] 20.9% | [5] 6.4% | [6] 3.8%

C=C(CN(C)C)c1ccccn1
inactive: [1] -11.9% | [2] -5.45% | [3] -2.3% | [4] -16.8% | [5] -13.3% | [6] -17.6%

CC(/C=N/N(C)C1=NCCCN1)=N/N(C)C1=NCCCN1
inactive: [1] 14.3% | [2] 1.6% | [3] -7.35% | [4] -35.6% | [5] -2.55% | [6] 11.2%

CC(=O)Oc1cc(C(F)(F)F)ccc1C(=O)OC1(C)OC(=O)c2ccc(C(F)(F)F)cc2O1 (stereo not given)
inactive: [1] -34.1% | [2] -12.9% | [3] -21.4% | [4] -2.85% | [5] -13.9% | [6] -16.9%

O=C(Nc1ccccc1[N+](=O)[O-])C(=O)C(C(=O)c1ccccc1-c1ccccc1)C1OC(=O)c2ccccc21 (stereo not given)
inactive: [1] 10.9% | [2] 0.6% | [3] 6.05% | [4] -51.4% | [5] 2.3% | [6] 9.55%

COc1ccc(Cc2cc(N=O)c(OC)cc2O)cc1
inactive: [1] -12.4% | [2] -7.3% | [3] 1.15% | [4] -21.5% | [5] -3.6% | [6] -10.7%

Nc1ccc(C(=O)Oc2ccc(OC(=O)c3ccccc3)cc2)cc1
inactive: [1] 9.7% | [2] 20.1% | [3] 18.9% | [4] -6.8% | [5] 0.4% | [6] 13.9%

CCOC(=O)C(C(=O)OCC)C(C(=O)OCC)(C(=O)OCC)C(C(=O)OCC)C(=O)OCC
inactive: [1] -15.2% | [2] -9.15% | [3] 1.85% | [4] -3.55% | [5] -3.65% | [6] -19.9%

CCCCS(=O)(=O)c1ccc(Cl)cc1
inactive: [1] -2.65% | [2] -13.9% | [3] -4.45% | [4] -16% | [5] -3.9% | [6] 21.9%

Cn1c(=O)c2c3ccccc3c(C(=O)c3ccccc3)n2c2ccccc21
inactive: [1] 38.4% | [2] 4.1% | [3] 27.4% | [4] 25.9% | [5] -1.25% | [6] 34.4%

ClCCCOC1CCCCO1 (stereo not given)
inactive: [1] -20.1% | [2] -40.5% | [3] -21.1% | [4] 26.9% | [5] -7.6% | [6] 1.4%

O=C1N=C(C=c2ccc(=Cc3[nH]c(=O)[nH]c3O)cc2)C(=O)N1
inactive: [1] -5.95% | [2] -11.4% | [3] -14.9% | [4] 13.9% | [5] 8.35% | [6] 5.7%

CCCCCN(CCCCC)CC(O)c1cc(-c2ccccc2)nc2c(Cl)cc(Cl)cc12 (stereo not given)
inactive: [1] 42% | [2] -1.1% | [3] 26.5% | [4] 18% | [5] 46.5% | [6] 39.1%

COc1ccc(C(=C(I)c2ccccc2)c2ccc(OC)cc2)cc1
inactive: [1] -31.6% | [2] -26.4% | [3] -11.4% | [4] -15.9% | [5] -25.4% | [6] -18.9%

CC(C)CCCC(C)C1CCC2C3CC=C4CC(OP(=O)(O)OC5CCC6(C)C(=CCC7C6CCC6(C)C(C(C)CCCC(C)C)CCC76)C5)CCC4(C)C3CCC12C (stereo not given)
inactive: [1] -7.55% | [2] -23.8% | [3] -3.65% | [4] 7.8% | [5] -7.6% | [6] -5.5%

CN(C)c1ccccc1C1CCCCCC1O (stereo not given)
inactive: [1] 15.8% | [2] 6.1% | [3] 17.9% | [4] 20.1% | [5] -22.3% | [6] 8.95%

C[C@@H]1C(=O)OCC2=C3C[C@@H](CC[C@@]3(C)C=CC2=O)[C@H](C)C(=O)OCC2=C3C[C@H]1CC[C@@]3(C)C=CC2=O
inactive: [1] 4.3% | [2] -3.7% | [3] -1.35% | [4] 15.7% | [5] 1.7% | [6] 20.8%

Cc1cccc(NCN2C(=O)c3ccccc3C2=O)c1
inactive: [1] -1.8% | [2] 8.75% | [3] 3.8% | [4] -16.4% | [5] 18.7% | [6] -1.7%

O=C(O)Cc1cc(=O)oc2cc(O)c(Cl)cc12
inactive: [1] 1.75% | [2] -20% | [3] -7.15% | [4] 15.8% | [5] 3.25% | [6] -5.55%

COc1ccc(-c2c(C#N)c(N)n(C3OCC(O)C(O)C3O)c(=S)c2C#N)cc1 (stereo not given)
inactive: [1] -33.6% | [2] -6.5% | [3] -15.3% | [4] -37.8% | [5] -1.9% | [6] 3.4%

COc1c2occc2cc2ccc(=S)oc12
inactive: [1] 13.2% | [2] -10.4% | [3] 7.35% | [4] -4.6% | [5] -19.9% | [6] 23.1%

C/C(CCc1ccccc1)=N/Nc1ccc([N+](=O)[O-])cc1[N+](=O)[O-]
inactive: [1] 0.65% | [2] -4.75% | [3] 10.2% | [4] 0.05% | [5] 13.4% | [6] -4.55%

C=C(CN(C)C)C(=O)c1ccc(C(=O)C(=C)CN(C)C)cc1
inactive: [1] -1.4% | [2] 6.85% | [3] 2.2% | [4] -2.15% | [5] 0.65% | [6] 6.4%

NC(=O)C1CC(O)CN1C(=O)c1cccnc1 (stereo not given)
inactive: [1] 11.2% | [2] 19.8% | [3] 15.3% | [4] -7% | [5] 8.9% | [6] 5.35%

Cc1ccccc1/C=N/Nc1ccc([N+](=O)[O-])cc1[N+](=O)[O-]
inactive: [1] -2.45% | [2] 13.4% | [3] -1.75% | [4] -35.1% | [5] -25.1% | [6] -11.8%

Cc1[nH]c(=O)c2ccccc2c1O
inactive: [1] 10.6% | [2] -8.15% | [3] -3.7% | [4] 6.35% | [5] -17.2% | [6] -1.35%

CN1C(=O)CCSC1=S
inactive: [1] 3.55% | [2] -12.1% | [3] -4.7% | [4] -18.6% | [5] 14.4% | [6] -2.05%

O=C(O)c1ccc(NC(=S)NC(=O)c2cccc([N+](=O)[O-])c2)cc1
inactive: [1] 5.55% | [2] 16% | [3] 16% | [4] 16.8% | [5] 23.6% | [6] 23.6%

CCOC(=O)C(=[N+]=[N-])C(=O)c1ccc(OS(C)(=O)=O)c(OS(C)(=O)=O)c1
inactive: [1] 7.8% | [2] -1.05% | [3] 13% | [4] 22.3% | [5] -0.2% | [6] 11.9%

Oc1ccc(Br)cc1/C=N\NC(=S)Nc1ccc2cn[nH]c2c1
inactive: [1] 47.1% | [2] 23.9% | [3] 47.8% | [4] 24.9% | [5] 2.1% | [6] 40.4%

CC1(C)OC2(C)CCC1C1C2N1C(=O)Nc1cccc(Cl)c1 (stereo not given)
inactive: [1] -4.05% | [2] -13.8% | [3] -2.25% | [4] -2.45% | [5] -7.9% | [6] -18.5%

CCCCCCCCCC1OCCCO1
inactive: [1] -14.3% | [2] 0.15% | [3] 12.2% | [4] -0.1% | [5] -4.5% | [6] -16.3%

CCCCCCCCCCCCCCCCOc1ccc(S(=O)(=O)NC(C)(C)C)cc1[N+](=O)[O-]
inactive: [1] 8.7% | [2] -17.4% | [3] 7.85% | [4] -1.6% | [5] 20.6% | [6] 18.9%

COC(=O)C1=Cc2cc(OC)c(OC)cc2[C@H](c2ccc(OC)c(OC)c2)C1C(=O)OC (stereo not given in full)
inactive: [1] -6.8% | [2] -11.7% | [3] -31.4% | [4] 0.95% | [5] 18.2% | [6] 1.45%
